This is an account of results in PubChem BioAssay (Tox21).

Experiment [1] can be described thus: qHTS assay to identify small molecule agonists of the hypoxia (HIF-1) signaling pathway - cell viability counter screen (AID 1224844; calls by dose curve; also: nearly all actives have a fitted effect of over 50% in size; also: potency is read from the fitted curve at half-maximal effect). In outline: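 HRE-bla ME-180 cells in medium with 0.5% dialyzed FBS were preincubated 5 hrs at 37C, exposed to compounds for 17 hrs, then viability was read as CellTiter-Glo luminescence after 30 min at room temperature, in the reporter wells.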

The nature of experiment [2]: qHTS assay to identify small molecule agonists of H2AX (AID 1224845; active = well fitted activation curve with a large enough effect in the signal ratio in the repeat runs, not every such curve was filed as active; the % refers to the signal ratio). A digest of the protocol:
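Wild-type CHO-K1 cells plated overnight, then exposed 3 hr at 37C to compounds at 15 concentrations (0.76% DMSO). Lysed, then HTRF anti-pH2AX(S139)-cryptate/anti-H2AX-d2 detection after 24 hr at room temperature; emissions 665 and 620 nm.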
A general note: Quantitative high-throughput screening tests each substance at several concentrations.

Experiment [3] is described as follows: qHTS assay to identify small molecule agonists of the hypoxia (HIF-1) signaling pathway (AID 1224846; active = well fitted activation curve with a large enough effect in the signal ratio in the repeat runs, not every such curve was filed as active; the % refers to the signal ratio). A digest of the protocol:
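HRE-bla ME-180 cells (beta-lactamase reporter under hypoxia response element) were plated at 2,000 cells/well in medium with 0.5% dialyzed FBS, rested 5 hrs, then given compounds in DMSO for 17 hrs at 37C, 5% CO2. Reporter induction was read with CCF4-AM FRET substrate.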

Experiment [4] can be described thus: qHTS RealTime-Glo MT Cell Viability Assay in HepG2 cells - 24 hour (AID 1224867). Also: nearly all actives have a fitted effect of over 50% in size. Also: potency is read from the fitted curve at half-maximal effect. In outline: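 Cells + NanoLuc/prosubstrate dispensed (600 cells/well) → 5 h at 37 C/5% CO2 → compounds in DMSO transferred → 40 h incubation at 37 C, luminescence read at 0, 8, 16, 24, 32, 40 h.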
The nature of experiment [5]: qHTS RealTime-Glo MT Cell Viability Assay in HEK293 cells - 32 hour (AID 1224868). Also: nearly all actives have a fitted effect of over 50% in size. Also: potency is read from the fitted curve at half-maximal effect. In outline: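 Tox21 10K qHTS, HEK293, 600 cells/well, RealTime-Glo reagent co-dispensed with cells; 5 h preincubation, compound by pintool, 37 C, luminescence at 0–40 h.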
Experiment [6] can be described thus: A CellTox Green Cytotoxicity Assay to monitor cytotoxicity in HEK293 cells - 0 hour (AID 1224869). Also: nearly all actives have a fitted effect of over 50% in size. A digest of the protocol: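 HEK293 cells premixed with CellTox Green dye were seeded at 600 cells/well and left 5 h at 37 C/5% CO2 before pin transfer of 23 nL compound in DMSO. Fluorescence from dye bound to dead-cell DNA was read during 40 h treatment.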
A short description of experiment [7]: qHTS RealTime-Glo MT Cell Viability Assay in HepG2 cells - 40 hour (AID 1224870). Also: nearly all actives have a fitted effect of over 50% in size. Also: potency is read from the fitted curve at half-maximal effect. A digest of the protocol: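 HepG2 cells mixed with RealTime-Glo MT reagents (NanoLuc plus cell-permeant prosubstrate) were seeded at 600 cells/well, incubated 5 h at 37 C/5% CO2, then pinned with compounds in DMSO; nonlytic luminescence tracked viability during 40 h treatment.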

Experiment [8] in a line: qHTS assay to identify small molecule antagonists of the estrogen related receptor (ERR) signaling pathway from Tox21 library (AID 1224848). Also: nearly all actives have a fitted effect of over 50% in size. Also: potency is read from the fitted curve at half-maximal effect. In outline: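 Screening used an ERR reporter line supplied by NTP, exposed for 18 h at 37 C to library compounds delivered in DMSO. Signal was luciferase luminescence developed with ONE-Glo at room temperature for 30 min.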
A short description of experiment [9]: qHTS assay to identify small molecule agonists of the estrogen related receptor (ERR) signaling pathway from Tox21 library (AID 1224849; calls by dose curve; also: nearly all actives have a fitted effect of over 15% in size). The note with it: ERR reporter cell line, ONE-Glo luciferase, 18 h; at 92.4 µM (top of the series) unless noted. A digest of the protocol: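 ERR reporter cell line (NTP) seeded, rested 6 h at 37 C/5% CO2, then pinned with Tox21 compounds in DMSO. After 18 h at 37 C, ONE-Glo luciferase luminescence was read following 30 min at room temperature.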

Experiment [10] can be described thus: qHTS assay to identify small molecule agonists of H2AX - cell viability counter screen (AID 1224847; calls by dose curve; also: top concentration of the series differs between compounds; nearly all actives have a fitted effect of over 30% in size). In outline:
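Read-out: CellTiter-Glo luminescence, 30 min RT. Cells: wild-type CHO-K1, 1000/well, 10% FBS, plated overnight at 37C. Treatment: 15 concentrations, 3 hr, 37C, 0.76% DMSO.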

Results filed as inconclusive are left out. Active and inactive are the calls of the source. Unless noted, calls follow the shape of the dose curve; as a rule, active = well fitted curve in the direction sought with a large enough effect in the repeat runs; inconclusive = weak or mixed curves; inactive = no such curve, though single readings can be large; an effect the other way counts as inactive or inconclusive.
% is scaled to controls: 0 for no effect and ±100 for the full control effect.

`Cc1cccc(Nc2ccccc2)c1`: the Potency entry in experiment [1], in experiment [2], in experiment [3], in [4], in [5] and in [6] was “inactive” in each case. For the same molecule, the Potency entry in experiment [7] is “inactive”.

With `Cc1nn(C)c(Oc2ccccc2)c1/C=N/OCc1ccc(C(=O)OC(C)(C)C)cc1`, the Potency entry in experiment [1], in experiment [2], in experiment [3], in [4], in experiment [6] and in experiment [7] was “inactive” in each case. Also, the Potency in experiment [8] was 0.0049 µM (active); in experiment [5], 0.0044 µM (active). Moreover, the activity change, positive = activation in experiment [9] is -44.6% (inactive).

As to `CCC(C)O` (stereo not drawn), the Potency result in experiment [1], in experiment [2], in [3], in experiment [8], in experiment [4] and in experiment [5] was “inactive” throughout. Further, the Potency result in experiment [6] and in experiment [7] was “inactive” each time. The activity change, positive = activation in experiment [9] is 0.0918% (inactive).

Consider `CC(C)(COC(=O)c1ccccc1)COC(=O)c1ccccc1`, for which the Potency entry in experiment [1], in experiment [2], in experiment [3], in experiment [4], in experiment [5] and in experiment [6] was “inactive” each time. In addition, in experiment [7], the Potency result was “inactive”.

Take `C=C1[C@H]2CC[C@@H]3[C@H]2C(C)(C)CCC[C@]13C`: the Potency result in [1], in [2], in experiment [3], in [4], in [5] and in experiment [6] was “inactive” each time. For the same molecule, the Potency entry in experiment [7] was “inactive”.

Turning to `CCOC(=O)C(F)(F)F`, the Potency entry in [1], in experiment [2], in [3], in [4], in experiment [5] and in experiment [6] was “inactive” throughout. Further, the Potency result in experiment [7] was “inactive”.

Take `Nc1cccc(S(=O)(=O)c2cccc(N)c2)c1`: the Potency result in experiment [1], in [2], in [3], in [8], in [4] and in [5] was “inactive” each time. Also, the Potency result in experiment [6] and in [7] was “inactive” each time. In addition, the activity change, positive = activation in experiment [9] is 0.747% (inactive).

Take `C=C(C)C(=O)OCC`: the Potency entry in [1], in experiment [2], in experiment [10], in experiment [4], in experiment [5] and in experiment [6] was “inactive” throughout. In experiment [7], the Potency entry was “inactive”. Moreover, the activity change, positive = activation in experiment [9] was 5.74% (inactive).

As for `CC(=O)NO`, the Potency entry in experiment [1], in [2], in experiment [3], in experiment [4], in experiment [5] and in [6] was “inactive” in each case. In [7], the Potency entry was “inactive”.

For `Cc1c(N)cccc1[N+](=O)[O-]`, the Potency result in experiment [1], in [2], in experiment [3], in [8], in experiment [4] and in experiment [5] was “inactive” throughout. Besides, the Potency result in [6] and in experiment [7] was “inactive” throughout. Further, the activity change, positive = activation in experiment [9] was -14.7% (inactive).

`OCc1cc(C(O)CNCCCCCCOCCCCc2ccccc2)ccc1O` (stereo not drawn): the Potency entry in [1], in experiment [2], in experiment [10] and in experiment [6] was “inactive” in each case. Moreover, in experiment [9], the activity change, positive = activation is -29.9% [at 42.5 µM] (inactive). Moreover, the Potency in [5] was 21.3 µM (active).

As for `Nc1ccccc1S(=O)(=O)c1ccccc1`, the Potency entry in experiment [1], in experiment [2], in experiment [4], in [5], in experiment [6] and in experiment [7] was “inactive” in each case. For the same molecule, in experiment [9], the activity change, positive = activation was -20.8% (inactive).

Take `CCCCC(CC)CN1C(=O)C2C3C=CC(C3)C2C1=O` (stereo not drawn): the Potency result in [1], in experiment [2], in experiment [4], in [6] and in experiment [7] was “inactive” each time. The activity change, positive = activation in experiment [9] was -33.1% (inactive).

Consider `CN(C)CCN(Cc1ccsc1)c1ccccn1`, for which the Potency entry in experiment [1], in experiment [2], in experiment [10], in experiment [4], in experiment [5] and in [6] was “inactive” in each case. The Potency result in experiment [7] was “inactive”.

As for `CCCCCCc1ccc(-c2ccc(C#N)cc2)cc1`, the Potency entry in experiment [1], in experiment [2], in experiment [4], in experiment [5], in [6] and in experiment [7] was “inactive” each time. For the same molecule, in experiment [9], the activity change, positive = activation was 1.68% (inactive).

Consider `CCCCCCCCCOS(=O)(=O)O`, for which the Potency entry in experiment [1], in experiment [2], in [10], in [4], in experiment [5] and in experiment [6] was “inactive” each time. In experiment [7], the Potency entry was “inactive”.

On to `O=C(Nc1ccccc1)c1ccccc1O`, for which the Potency entry in experiment [1], in experiment [2], in experiment [4] and in experiment [6] was “inactive” in each case. Further, the activity change, positive = activation in [9] is -30.7% (inactive).

Consider `CCCCCCCCCCCCCCOS(=O)(=O)O`, for which, in experiment [1], the Potency is 54.9 µM (active). Moreover, the Potency result in [2], in experiment [10], in [4], in experiment [5], in [6] and in experiment [7] was “inactive” throughout. Besides, the activity change, positive = activation in experiment [9] is -17.5% (inactive).

Consider `c1ccc(CNCCNCc2ccccc2)cc1`, for which the Potency result in experiment [1], in experiment [2], in experiment [10], in experiment [4], in experiment [5] and in experiment [6] was “inactive” throughout. The Potency result in experiment [7] was “inactive”.

Take `CC(C)C[C@H]1C(=O)N2CCC[C@H]2[C@]2(O)O[C@](NC(=O)[C@@H]3C=C4c5cccc6[nH]c(Br)c(c56)C[C@H]4N(C)C3)(C(C)C)C(=O)N12`: the Potency result in experiment [1], in experiment [2], in experiment [10] and in experiment [6] was “inactive” each time. Also, in experiment [9], the activity change, positive = activation is -64.1% [at 42.5 µM] (inactive). The Potency in experiment [4] was 13.2 µM (active); in [7] it was 14.8 µM (active).

With `CCC(C)(C)CC`, the Potency result in [1], in [2], in [10], in experiment [4], in experiment [5] and in experiment [6] was “inactive” each time. The Potency entry in experiment [7] was “inactive”. Further, in experiment [9], the activity change, positive = activation is -6.86% (inactive).

As for `C=CCOc1ccccc1OCC(O)CNC(C)C` (stereo not drawn), the Potency result in experiment [1], in experiment [2], in experiment [8], in experiment [4], in [5] and in [6] was “inactive” each time. In addition, in experiment [7], the Potency result was “inactive”. In [9], the activity change, positive = activation was 4.2% [at 42.5 µM] (inactive).

For the molecule `CCOC(=O)NCCOc1ccc(Oc2ccccc2)cc1`, the Potency entry in experiment [1], in experiment [2], in experiment [4], in experiment [6] and in experiment [7] was “inactive” in each case. The Potency in experiment [8] was 19.3 µM (active); in experiment [5], 21.9 µM (active). Also, the activity change, positive = activation in experiment [9] is -42.2% (inactive).

As for `CC[N+]1(CC)CCC(=C(c2ccccc2)c2ccccc2)C1C` (stereo not drawn), the Potency entry in experiment [1], in experiment [2], in experiment [10], in experiment [4], in experiment [6] and in experiment [7] was “inactive” throughout.

For `CC1=CC[C@H](C(C)C)C=C1`, the Potency entry in [1], in [2], in [10], in experiment [4], in experiment [5] and in experiment [6] was “inactive” each time. For the same molecule, in experiment [7], the Potency result is “inactive”.
